# Screens: PubChem BioAssay, The Scripps Research Institute Molecular Screening Center
# Only some compounds are listed: those with a hit (about 3.5% of all), similar ones and a draw of the others.
# FBW7 activator: FBW7 E3 ligase activators, primary screen, biochemical, AlphaScreen, human; AlphaScreen FBW7–phospho-cyclin E peptide binding, activator screen; normalized activity (activation), % at 26.1 µM; actives 0.13% (n = 650,000); AID 1259310, 2017; F-box/WD repeat-containing protein 7 (Homo sapiens), Q969H0; in the data active means normalized activity above about 1.9%;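 further: purified mutant Fbw7 with reduced substrate affinity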
# TEAD-YAP inh: TEAD-YAP interaction inhibition, primary screen, TEAD-YAP interaction inhibitor project, luminescence, HEK-TIYL cells. TEAD-Gal4/YAP UAS-luciferase luminescence. inhibition, % at 9.12 µM. actives 1.4% (n = 640,000). AID 1259422, 2018; in the data active means inhibition above about 32%;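 further: 0% = median of test compound wells and 100% = reference inhibitor wells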
# GPR151 activ: activators of human GPR151, primary screen, cell-based, PathHunter beta-arrestin, luminescence | G-protein coupled receptor 151 (Homo sapiens), Q8TDV0 | PathHunter beta-arrestin GPR151 cells | activation, % at 11.2 µM | actives 1% (n = 650,000); in the data active means activation above about 4.9%;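 further: 0% = median of compound wells and 100% = cells with positive control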
# MITF primary: MITF inhibitors, primary screen, biochemical, AlphaScreen, human; Microphthalmia-associated transcription factor (Homo sapiens), O75030; AlphaScreen MITF homodimerization, bead proximity signal; inhibition, % at 2.6 µM; actives 0.91% (n = 650,000); in the data active means inhibition above about 50%;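 further: 0% = vehicle wells with protein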
# Active calls of the source: *.
SMILES,FBW7 activator,TEAD-YAP inh,GPR151 activ,MITF primary
N#C/C(=C/Nc1ccc(F)c([N+](=O)[O-])c1)c1nc(-c2ccccc2)cs1,-0.1,7.3,3.5,10.7
COC(=O)c1c(NC(=O)c2ccc(OC)cc2)sc(C)c1C,-0.2,-14.5,0.0,-6.2
CC1(C)CC(=O)C2=C(C1)NC(=S)NC2c1ccccc1 (centres undefined),-0.1,54.8*,-2.0,1.3
CCCCC(C(=O)OCC)(C(=O)OCC)c1cc(Nc2ccc(C)cc2)c2c3c(onc13)-c1ccccc1C2=O,-0.2,-10.3,-0.6,55.1*
CC(C)n1cnc2c(NC3CC3)nc(Nc3cccc(N(C)C)c3)nc21,0.0,0.2,1.1,-1.4
O=C1CC(N2CCN(C(c3ccccc3)c3ccc(Cl)cc3)CC2)C(=O)N1c1cccc(Cl)c1 (centres undefined),0.0,5.9,0.8,-7.1
COC(=O)c1[nH]c2c(c1C)C(=O)CC(c1ccc(C)cc1)C2 (centres undefined),0.4,-26.5,2.6,3.9
COc1cccc(NC(=O)c2cnc(SCC(=O)N3CCN(c4ccccc4)CC3)n(C)c2=O)c1,-0.1,35.5*,-2.2,-6.6
COc1cccc(-n2c(-c3ccc(F)cc3)n[nH]c2=S)c1,-0.2,-15.7,-0.5,-19.1
COc1ccc(OC)c(C(=O)CN2C=NS(=O)(=O)c3ccccc32)c1,-0.1,-4.9,0.1,-1.3
Cc1c(C(=O)OCC2CCCO2)[nH]c2c1C(=O)CC(c1ccc(F)cc1)C2 (centres undefined),-0.1,8.7,2.2,-3.8
Cc1ccc2[nH]c(C(=O)N3CCc4nnc(CNC(=O)C5CCOC5)n4CC3)cc2c1 (centres undefined),-0.1,-10.3,0.4,4.7
COC(=O)C1=C(C)Nc2nnnn2C1c1cccc(O)c1 (centres undefined),0.0,-0.1,1.3,-12.2
C/C=C/c1ccc(OCCNC)c(OC)c1,0.0,7.5,-1.6,41.7
O=C(Nc1cccc([N+](=O)[O-])c1)c1cc2ccccc2cc1O,0.0,34.3*,-0.5,-0.8
CCOCCCNC(=O)C1CC(=O)c2sc(NC(=O)c3ccc(OC)cc3)nc2C1 (centres undefined),0.0,-5.9,-1.2,-4.3
Cn1c(-c2ccccc2)cnc1NCc1ccc(F)cc1,-0.4,-3.5,2.0,26.2
Cc1cc(C(=O)N2CC3(C)CC2CC(C)(C)C3)on1 (centres undefined),0.0,6.6,0.6,-1.1
COc1ccc(/C=C2\SC(=O)N(CC(=O)Nc3ccc(C)cc3)C2=O)cc1OC,0.6,0.1,-1.1,12.3
CC(C)n1cnc2c(Nc3ccccc3)nc(-c3ccc(C(N)=O)cc3)nc21,0.1,44.2*,-0.5,-1.2
COc1ccccc1-c1ccc(N2CCN(C(=O)COc3ccccc3)CC2)nn1,7.6*,5.4,-1.2,-10.6
COc1ccc(/C=C2/N=C(c3ccc4c(c3)OCO4)OC2=O)cc1Br,-0.1,2.2,-0.1,6.2
CCOC(=O)C1=C(C)NC2=C(C(=O)CC(c3ccccc3)C2)C1c1cc(OC)ccc1OC (centres undefined),-0.2,1.3,1.8,-1.7
COc1cc(CN2CCN(S(=O)(=O)c3ccc([N+](=O)[O-])cc3)CC2)cc(OC)c1OC,-0.1,-5.6,0.2,33.9
COCc1nc2ccccc2n1CCc1noc(-c2ccc(OC)cc2)n1,0.5,-2.1,2.9,2.0
SMILES,FBW7 activator,TEAD-YAP inh,GPR151 activ,MITF primary
CCC(=O)NC(c1ccc(N(C)C)cc1)c1ccc2cccnc2c1O (centres undefined),-2.0,68.6*,-0.2,35.0
COc1ccc(NC(=O)CSc2nc3cc4c(cc3cc2C#N)OCCO4)c(OC)c1,0.1,83.5*,-0.7,24.8
CCNc1cc(N2CCN(CC)CC2)c2noc3c2c1C(=O)c1ccccc1-3,-1.1,21.5,-0.1,61.1*
CC(=O)N(C)c1ccc(NC(=O)COc2c(C)cc(Br)cc2C)cc1,0.0,-9.3,-0.5,-14.6
Cc1cccc(Nc2cc(N3CCCCC3)c3noc4c3c2C(=O)c2ccccc2-4)c1,-0.2,11.0,0.2,51.9*
Cc1cccc2ccc(/C=C/c3ccc(N(C)C)cc3)[n+](C)c12,-0.6,92.8*,1.0,26.9
CC(C)(C)c1ccc(OCC(=O)Nc2nccs2)cc1,0.2,74.2*,-0.2,-1.4
CCCOC(=O)c1[nH]c2c(c1C)C(=O)CC(c1ccco1)C2 (centres undefined),-0.1,56.4*,0.7,-7.7
Cc1cc(C(=O)Nc2ccc3c(c2)OCO3)on1,0.3,-26.8,-0.1,-6.6
CC1CCN(c2nc3cc4c(cc3cc2C#N)OCO4)CC1,1.2,8.9,-0.3,7.6
C#CC(O)(c1ccc(OC)cc1OC)c1ccc(OC)cc1OC,-0.1,33.4*,-2.1,-0.3
